Source: PubChem BioAssay (National Center for Advancing Translational Sciences (NCATS))
In the library only some 6% were active in any assay of this set; here they are far more common.
VDR inhibitor = Inhibitors of the vitamin D receptor (VDR): qHTS | Vitamin D3 receptor (Homo sapiens), P11473 | VDR-SRC2-3 peptide fluorescence polarization, 2 h | Potency, µM, inactives show max response, negative = inhibition, usual class: inhibitors | actives 0.93% (n = 400,000)
Target sequence (P11473 whole entry, looked up): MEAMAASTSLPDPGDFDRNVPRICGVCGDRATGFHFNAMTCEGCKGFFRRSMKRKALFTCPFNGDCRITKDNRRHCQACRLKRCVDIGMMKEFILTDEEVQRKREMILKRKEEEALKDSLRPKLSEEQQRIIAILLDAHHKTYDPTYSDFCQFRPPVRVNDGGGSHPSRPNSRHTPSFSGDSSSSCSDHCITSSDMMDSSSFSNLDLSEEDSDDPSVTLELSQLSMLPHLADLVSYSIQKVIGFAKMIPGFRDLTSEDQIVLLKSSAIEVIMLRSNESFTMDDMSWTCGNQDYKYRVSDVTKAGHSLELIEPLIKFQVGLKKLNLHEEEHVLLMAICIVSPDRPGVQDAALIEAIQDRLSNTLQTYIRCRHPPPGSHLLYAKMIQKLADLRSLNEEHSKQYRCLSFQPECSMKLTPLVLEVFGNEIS
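The screen uses fluorescence polarization to detect compounds that interfere with recruitment of the SRC2-3 coactivator peptide to VDR; plates are read after 2 h at room temperature.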
Tau fluor counter = Counterscreen qHTS for Inhibitors of Tau Fibril Formation, Fluorescence Polarization | tau K18 P301L Alexa594 fluorescence, heparin fibrillization | Potency, µM (titrated, usually from 57.7 µM), for the others: top-dose activity change, negative = decrease | actives 0.93% (n = 280,000); further: nearly all actives have a fitted effect of over 55% in size
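Human K18 P301L tau (15 uM unlabeled plus 0.24 uM Alexa 594-labeled, final) in 100 mM sodium acetate pH 7 was mixed with compound and 20 uM heparin and incubated 6 hr at 37 C.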
Tau ThT inhib = qHTS for Inhibitors of Tau Fibril Formation, Thioflavin T Binding | actives 2.1% (n = 270,000) | recombinant tau K18 P301L, heparin-induced fibrillization, ThT fluorescence | Microtubule-associated protein tau (Homo sapiens), P10636 | AID 1460, 2008 | Potency, µM (doses to about 57.4 µM), inactives show at the top dose activity, negative = inhibition, hits mostly inhibitors; further: nearly all actives have a fitted effect of over 55% in size
Target sequence (P10636 561-689 P618L limits assumed): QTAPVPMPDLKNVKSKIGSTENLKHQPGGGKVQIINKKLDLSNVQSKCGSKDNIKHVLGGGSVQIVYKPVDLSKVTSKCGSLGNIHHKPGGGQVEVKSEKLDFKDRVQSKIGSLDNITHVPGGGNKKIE
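Using a mix of unlabeled (15 uM) and Alexa 594-labeled (0.24 uM) tau K18 P301L, heparin-triggered fibrillization over 6 hr at 37 C was scored by ThT fluorescence.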
Sfp PPTase inh = qHTS Assay for Inhibitors of Bacillus subtilis Sfp phosphopantetheinyl transferase (PPTase) | Potency, µM, without a hit: largest response in the series, negative = inhibition, usual class: inhibitors | actives 3.5% (n = 310,000) | Biochemical Sfp PPTase activity, qHTS | AID 1490, 2009;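 further: the enzyme is Sfp with the accession as filed and its product quenches rhodamine fluorescence; 0% = enzyme reaction without inhibitor and -100% = no enzyme wells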
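Compounds were incubated with enzyme (final 15 nM) for 15 min at room temperature before substrate addition started the reaction. Fluorescence at 525 nm excitation, 598 nm emission was recorded immediately and after 30 minutes.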
PLK1 PBD block = qHTS for Inhibitors of PLK1-PDB (polo-like kinase 1 - polo-box domain): Primary Screen. Plk1 PBD binding of FITC phosphopeptide, fluorescence polarization. Potency, µM, inactives show max response, negative = inhibition, hits mostly inhibitors. actives 2.8% (n = 360,000); further: series mostly up to about 57 µM; nearly all actives have a fitted effect of over 65% in size
Tau fibril FP = qHTS for Inhibitors of Tau Fibril Formation, Fluorescence Polarization; actives 0.39% (n = 280,000); K18 P301L tau heparin fibrillization, Alexa594 FP, 6 h; Potency, µM (series often up to 57.7 µM), inactives show at the highest dose activity, negative = inhibition, usual class: inhibitors; AID 1468, 2008; Microtubule-associated protein tau (Homo sapiens), P10636; further: nearly all actives have a fitted effect of over 55% in size
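Read-out: fluorescence polarization of Alexa 594-labeled tau (0.24 uM), 555 nm excitation, 632 nm emission. Mixtures held 15 uM unlabeled K18 P301L, compound and 20 uM heparin, pH 7 acetate buffer, incubated 6 hr at 37 C.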
* = called active by the depositor; ? = inconclusive; nt = no result shown; [ ] = another dose, or the depositor's remark. The call rests on the fitted dose curve; in most records, active means well fitted curve in the direction sought with a large enough effect; inconclusive means small, poorly fitted or top-dose-only effect, or another doubt; inactive means no such curve, though single readings can be large; an effect the other way counts as inactive or inconclusive. Unless noted, on the % scale 0 is the no-effect control and ±100 the full control effect; potency means the concentration at half of the fitted maximal effect.

SMILES | VDR inhibitor | Tau fluor counter | Tau ThT inhib | Sfp PPTase inh | PLK1 PBD block | Tau fibril FP
CC(/C=N/n1c(-c2ccc(C)cc2)n[nH]c1=S)=C\c1ccco1 | ? | -21% | -15% | 50µM* | ? | -4%
COC(=O)[C@H](C)NC(=O)C/C=C\[C@@H](C)[C@@H](CO)OC | nt | 0%[11.6 µM] | 1%[11.5 µM] | -6% | nt | -11%[11.6 µM]
COc1nc(/C=C/N(C)C)c([N+](=O)[O-])c(OC)n1 | 16% | ? | 8.9µM* | -10% | -5% | -6%
C#CCOc1ccccc1CNc1ccccc1 | -3% | -27% | ? | 5% | -6% | 12%
COc1cc2c(cc1NC(=S)Nc1cccc(C)c1)oc1ccccc12 | 25% | ? | ? | -5% | -6% | 0%
O=C(COC(=O)Cc1n[nH]c(=O)c2ccccc12)Nc1ccc(Cl)cc1F | -14% | -5% | -10% | 23% | -6% | -9%
CCOc1cc(Br)c(C2C(C(=O)OC)=C(C)NC3=C2C(=O)c2ccccc23)cc1OCC (stereo not drawn) | -5% | ? | ? | nt | nt | 11%
CC(=O)NC1C(OCc2ccccc2)OC2COC(c3ccccc3)OC2C1OCC(=O)O (stereo not drawn) | 5% | 6% | 5% | -9% | 21µM* | 0%
Cc1ccc(OCCCC(=O)N2CCOCC2)cc1 | -3% | -4% | -12% | -4% | 12µM* | -10%
COc1cc2c(cc1OC)CN(C(=O)CSC1=NCCS1)CC2 | nt | nt | nt | nt | -1% | nt
COc1c(O)cc2c(=O)oc3c(OC)c(O)cc4c(=O)oc1c2c34 | -6% | -27% | ? | -27% | nt | -1%
Nc1c(C(=O)NCc2ccco2)c2nc3ccccc3nc2n1CCc1ccc(F)cc1 | -13% | ? | ? | 25µM* | -18% | ?
CN(C)C(=S)Oc1ccccc1C1(C)OCCO1 | nt | nt | nt | nt | -1% | nt
CC1(C(=O)NS(=O)(=O)c2ccc(F)cc2F)CCN1C(=O)c1ccccc1CCc1ccccc1 (stereo not drawn) | nt | nt | nt | nt | 4% | nt
CCCCC(=O)NC(=S)NNS(=O)(=O)c1ccccc1 | ? | -2% | -10% | ? | 12µM* | -1%
CC(Oc1ccccc1)C(=O)Nc1nc(-c2ccccn2)cs1 (stereo not drawn) | 7% | nt | nt | nt | -25% | nt
CSc1ccc(CN2CCC2(C)C(=O)NC2CCN(Cc3ccccc3)CC2)cc1 (stereo not drawn) | nt | nt | nt | nt | 0% | nt
CN=CC1=C(O)c2ccccc2C1=O | 9% | 2% | 2% | 25% | -1% | 5%
N#Cc1c(NC(=S)NC(=O)c2ccccc2)sc2c1CCCC2 | ? | -9% | -16% | ? | ? | -1%
O=[N+]([O-])c1ccc(/C=N/Nc2nc(N3CCCCCC3)nc(N3CCCCCC3)n2)o1 | 3% | ? | ? | -12% | -2% | 20%
COc1cc(C(=O)NCCc2ccc(F)cc2)c([N+](=O)[O-])cc1OC | 2% | 6% | 2% | 7% | 13µM* | 0%
O=C(Oc1ccc(F)cc1C(=O)/C=C/c1cccs1)c1cccc([N+](=O)[O-])c1 | ? | ? | 14µM* | 16% | -23% | 10%
CCOC(=O)C1=C(O)/C(=C\c2cccc(OC)c2)N=C1C | -6% | -8% | ? | 1% | -7% | -6%
O=S(=O)(NCc1ccc(Cl)cc1)c1ccc2[nH]c3c(c2c1)CCCC3 | 9% | 13µM*[quencher] | -10% | nt | nt | 2%
NNC(=O)c1[nH]c2ccc(Cl)cc2c1-c1ccccc1 | 79µM* | -29% | -2% | -10% | -13% | 7%
SMILES | VDR inhibitor | Tau fluor counter | Tau ThT inhib | Sfp PPTase inh | PLK1 PBD block | Tau fibril FP
COc1ccc2c(CC(=O)OCC(=O)Nc3ccc4c(c3)OCO4)coc2c1 | 18µM* | -28% | ? | 3% | 17µM* | 1%
Fc1ccc(Nc2nc(SCc3ccc(Cl)cc3)nc3ccccc23)cc1 | -11% | ? | ? | nt | nt | 7.9µM*
COc1ccc2c(c1)OC[C@H]1[C@H]2N2C(=O)CN(CCc3c[nH]c4ccccc34)C(=O)[C@@]2(C)[C@H]1c1ccccc1 | -8% | nt | nt | nt | ? | nt
NC(=O)CC(NC(=S)NCc1ccccc1)C(=O)O (stereo not drawn) | -6% | 4% | 4% | ? | 21µM* | 11%
Cc1ccc(C2=NN=C(NC(=O)C(F)(F)F)SC2)cc1 | 50µM* | -25% | ? | ? | -24% | ?
NC1=CC(=O)C(=O)c2ccccc21 | 45µM* | nt | nt | nt | -22% | nt
O=S(=O)(c1ccc(F)cc1)N1CCN(Cc2cc3c(cc2Br)OCCO3)CC1 | 4% | nt | nt | nt | 4% | nt
Oc1ccc(N=Nc2cccc(C(F)(F)F)c2)cc1C=Nc1ccc(N2CCOCC2)cc1 | ? | -8% | ? | 1% | -16% | 9%
Cc1ccc(/C=C/C(=O)Nc2sc3c(c2C#N)CCCC3)o1 | -21% | -6% | -7% | 40µM* | -29% | -6%
COc1cc(/C=C2/C(=O)N(c3ccc([N+](=O)[O-])cc3)N=C2N2CCOCC2)ccc1O | ? | -23% | ? | 10% | 11µM* | -3%
CN(CC(=O)NCc1ccccc1)S(=O)(=O)c1ccc2[nH]c3c(c2c1)CCCC3 | 11% | ? | -5% | nt | nt | ?
Cc1noc(NS(=O)(=O)c2ccc(NC(=O)c3cc(-c4ccccc4Cl)nc4ccccc34)cc2)c1C | -17% | -13% | ? | 23% | 38µM* | 7%
O=C(CSc1nnc2c(n1)[nH]c1ccccc12)Nc1ccc(N2CCOCC2)cc1 | 4% | ? | ? | 7.9µM* | ? | -5%
O=C(CCS(=O)(=O)c1ccc(F)cc1)Nc1nc(-c2ccncc2)cs1 | ? | nt | nt | 13µM* | 12µM* | nt
O=C(CCSc1nnc2ccc3ccccc3n12)Nc1ccc(F)cc1 | 0% | -9% | 4% | -2% | 30µM* | -10%
O=C(O)CSCC(=O)Nc1ccc(-c2nc3ccccc3s2)cc1 | ? | -13% | -10% | ? | 9.5µM* | -9%
Cc1ccc([C@@H]2CC(=O)[C@@H]3CN(S(=O)(=O)c4ccc(C)cc4)[C@H](c4ccccc4F)C[C@@H]3N2S(=O)(=O)c2ccc(C)cc2)cc1 | nt | nt | nt | nt | -14% | nt
Cc1ccc2c(c1)C1C=CCC1C(C(=O)NCCCN1CCOCC1)N2 (stereo not drawn) | -2% | nt | nt | nt | -12% | nt
